For 7 compounds, growth results are on record in PubChem BioAssay (NCI).

Among the test systems are NCI-H23 lung; NCI-H322M lung; HOP-62 NSCLC; NCI-H460 lung; HOP-92 NSCLC; NCI-H522 lung; A549/ATCC NSCLC; 786-0 renal; COLO 205 colon; DU-145 prostate; K-562 leukemia; MALME-3M melanoma; MDA-MB-231 breast; RXF 393 renal; SF-268 CNS; SF-295 CNS; SF-539 CNS; UACC-257 melanoma; M14 melanoma; HCT-15 colon.
Common to all, as to experiment: NCI-60 one-dose screen, 48 h (100 = growth as untreated, 0 = no growth, -100 = all killed)
Details in all cases: 10 µM unless noted

Structures are written as SMILES. Compounds without any hit were thinned out: in the full panel of roughly 83,000, 20% have a hit.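 48-hour exposure, single concentration, 96-well plates; percent growth endpoint where 0 means no net growth. Active: below 10.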 Values without a mark were called inactive. Activity calls are given as the source filed them.

For the compound `COc1cc(C2C3=C(COC3=O)N(CCO)c3cc4c(cc32)OCCO4)cc(OC)c1O` (stereo not given), the growth in the assay on NCI-H23 lung is 35.8%; in the assay on NCI-H322M lung, 51.6%; with HOP-62 NSCLC, 32.9%; with NCI-H460 lung it was -3.84% (active); in the assay with HOP-92 NSCLC it was 85.3%; in the assay with NCI-H522 lung, -23.4% (active). Further, the growth with A549/ATCC NSCLC is 52.8%; in the assay with 786-0 renal, 19.8%; with COLO 205 colon, 18.2%; in the assay with DU-145 prostate, -8.77% (active); in the assay with K-562 leukemia, 12.5%; with MALME-3M melanoma, 64.7%. Further, the growth in the assay with MDA-MB-231 breast is 27.7%; in the assay with RXF 393 renal it was -45.7% (active); in the assay on SF-268 CNS, 46%; in the assay on SF-295 CNS, 2.74% (active); with SF-539 CNS, -31.2% (active); with UACC-257 melanoma, 46.2%. Moreover, the growth in the assay with M14 melanoma was -22.4% (active); in the assay with HCT-15 colon it was 49.4%.
For the compound `NS(=O)(=O)c1ccc(CCN=C=S)cc1`, the growth with NCI-H23 lung was 32.7%; with NCI-H322M lung, 85.2%; with HOP-62 NSCLC, 101%; with NCI-H460 lung, 56.7%; in the assay with HOP-92 NSCLC, 23.4%; with NCI-H522 lung, -69.8% (active). The growth with A549/ATCC NSCLC was 71.5%; in the assay on 786-0 renal, 20.8%; with COLO 205 colon, -36.7% (active); in the assay on DU-145 prostate, 6.92% (active); with K-562 leukemia it was 5.24% (active); in the assay with MALME-3M melanoma, 40.9%. The growth in the assay with MDA-MB-231 breast was 15.6%; in the assay with RXF 393 renal it was -36.3% (active); in the assay with SF-268 CNS, 53.3%; in the assay with SF-295 CNS, 105%; in the assay on SF-539 CNS it was 37.2%; with UACC-257 melanoma it was 24.7%. Besides, the growth in the assay on M14 melanoma was 12.6%; in the assay on HCT-15 colon, 0.368% (active).
As for `CCCCCCc1cc2cc(-c3csc(/C=C/c4ccccc4)n3)c(=O)oc2cc1O`, the growth was 54.5% with NCI-H23 lung; 63.9% in the assay on NCI-H322M lung; 34.9% in the assay with HOP-62 NSCLC; 17.7% in the assay on NCI-H460 lung; -3.21% (active) in the assay with HOP-92 NSCLC; -30.7% (active) in the assay on NCI-H522 lung. The growth in the assay on A549/ATCC NSCLC was 28.7%; in the assay with 786-0 renal it was 30.1%; in the assay with COLO 205 colon, -93.5% (active); in the assay on DU-145 prostate, 53.3%; in the assay with K-562 leukemia, -25.8% (active); in the assay with MALME-3M melanoma, -79.9% (active). For the same compound, the growth in the assay on MDA-MB-231 breast was -8.21% (active); in the assay with RXF 393 renal, -9.75% (active); in the assay on SF-268 CNS it was 17%; with SF-295 CNS, -55% (active); in the assay on SF-539 CNS it was -77.3% (active); with UACC-257 melanoma, -78.3% (active). The values for the growth in the assay on M14 melanoma and with HCT-15 colon were -58.3% (active) and 18.9%, respectively.
Take `O=C(CN1C(=O)/C(=C\c2ccc(Cl)cc2)SC1=S)Nc1ncc(Cc2ccc(Cl)cc2)s1`: the growth in the assay with NCI-H23 lung is 100%; with NCI-H322M lung, 107%; in the assay on HOP-62 NSCLC, 105%; in the assay with NCI-H460 lung, 100%; in the assay with HOP-92 NSCLC, 101%; with NCI-H522 lung it was 89.5%. The growth in the assay on A549/ATCC NSCLC is 108%; in the assay with 786-0 renal it was 106%; in the assay on COLO 205 colon, 110%; in the assay with DU-145 prostate, 106%; in the assay on K-562 leukemia, 105%; in the assay with MALME-3M melanoma it was 99.4%. The growth is 104% in the assay on MDA-MB-231 breast; 110% in the assay on RXF 393 renal; 97.4% in the assay with SF-268 CNS; 101% with SF-295 CNS; 94.3% in the assay with SF-539 CNS; 104% with UACC-257 melanoma. For the same compound, the growth in the assay on M14 melanoma is 102%; with HCT-15 colon, 103%.
On to `Cc1ccc(S(=O)(=O)c2c(COC(=O)c3cccc(C)c3)c(-c3ccccc3)nn2C)cc1`, for which the growth with NCI-H23 lung was 94.5%; in the assay with NCI-H322M lung it was -4.7% (active); in the assay with HOP-62 NSCLC, 18.1%; with NCI-H460 lung it was 102%; in the assay with HOP-92 NSCLC it was 71.4%; with NCI-H522 lung, -33.1% (active). In addition, the growth in the assay with A549/ATCC NSCLC was -32.7% (active); in the assay with 786-0 renal, 106%; in the assay on COLO 205 colon it was -95.9% (active); with DU-145 prostate, 116%; in the assay with K-562 leukemia it was -23% (active); in the assay on MALME-3M melanoma it was -47.5% (active). The growth in the assay on MDA-MB-231 breast is 14.3%; in the assay with RXF 393 renal it was 93.4%; in the assay with SF-268 CNS, 68.3%; in the assay on SF-295 CNS, 54.7%; with SF-539 CNS it was 21.4%; in the assay on UACC-257 melanoma, 83.5%. Further, the growth in the assay on M14 melanoma is 89.9%; with HCT-15 colon, 62.2%.
For `O=C(Nc1ccc(F)cc1F)c1cc(Cl)ccc1O`, the growth is 5.18% (active) in the assay on NCI-H23 lung; 5.61% (active) with NCI-H322M lung; 3.07% (active) in the assay on HOP-62 NSCLC; 7.22% (active) with NCI-H460 lung; -20.5% (active) in the assay with HOP-92 NSCLC; -28.2% (active) in the assay with NCI-H522 lung. Also, the growth in the assay with A549/ATCC NSCLC was 6.37% (active); with 786-0 renal, 2.83% (active); with COLO 205 colon, 9.45% (active); with DU-145 prostate, 18%; with K-562 leukemia, 11%; in the assay on MALME-3M melanoma, -21.9% (active). In addition, the growth with MDA-MB-231 breast is 10.3%; in the assay with RXF 393 renal it was 4.05% (active); with SF-268 CNS, 15%; in the assay on SF-295 CNS, -8.97% (active); with SF-539 CNS, 12.3%; in the assay with UACC-257 melanoma it was -11% (active). The growth was 18.8% in the assay with M14 melanoma and 13.9% with HCT-15 colon.
As for `O=C(O)CCCN1C(=O)C2C3CCC(C3)C2C1=O` (stereo not given), the growth with NCI-H23 lung was 101%; with NCI-H322M lung, 107%; in the assay with HOP-62 NSCLC, 109%; in the assay on NCI-H460 lung it was 116%; in the assay with HOP-92 NSCLC, 107%; in the assay with NCI-H522 lung, 88%. The growth in the assay with A549/ATCC NSCLC was 104%; with 786-0 renal it was 106%; in the assay on COLO 205 colon it was 119%; in the assay with DU-145 prostate, 115%; with K-562 leukemia, 105%; with MALME-3M melanoma it was 96%. Further, the growth was 130% in the assay with MDA-MB-231 breast; 83.8% in the assay with RXF 393 renal; 107% in the assay with SF-268 CNS; 109% in the assay on SF-295 CNS; 103% with SF-539 CNS; 111% in the assay on UACC-257 melanoma. For the same compound, the growth in the assay with M14 melanoma is 105%; in the assay on HCT-15 colon, 103%.
